The record followed here is the supplement of paper PMC8728848.

What all share (experiment): glycan array binding signal (z-score within array); higher = stronger binding
Holding throughout (conditions): glycan notation: IUPAC condensed, linker removed

For test [1], the target named is Fuc(a1-2)Gal(b1-3)GalNAc(b1-3)Gal(b1-4)Glc. In short, it runs like this:
(§1)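 Arrays were curated from the Consortium for Functional Glycomics database, 3228 in total, and kept only where the protein sequence was available. Binding is expressed as a within-array Z-score. This score was averaged across arrays of the same protein sequence at different concentrations or buffers and across linkers, and negative values can be read as non-binding.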

The target in test [2] is Fuc(a1-2)[Gal(a1-3)]Gal(b1-4)[Fuc(a1-3)]GlcNAc. In short, it runs like this: as §1
The target in test [3] is Fuc(a1-2)[GalNAc(a1-3)]Gal(b1-4)Glc. Summed up: as §1
Test [4] addresses Fuc(a1-4)GlcNAc. In short, it runs like this: as §1
Test [5] deals with Gal(a1-3)Gal(b1-4)GlcNAc. In short, it runs like this: as §1
In test [6] the target is Gal(b1-3)GalNAc(b1-3)Gal(b1-4)Glc. In short, it runs like this: as §1
Test [7] addresses Gal(b1-4)GalNAc(a1-3)[Fuc(a1-2)]Gal(b1-4)GlcNAc. In short, it runs like this: as §1
Test [8] deals with Gal(b1-4)GlcNAc(b1-3)Gal(b1-4)Glc. In short, it runs like this: as §1
The target of test [9] is Gal6S(b1-4)Glc6S. Summed up:
as §1

For test [10], the target named is GalNAc(a1-3)Gal. In short, it runs like this: as §1
The target in test [11] is GlcNAc(b1-3)[GlcNAc(b1-4)][GlcNAc(b1-6)]GlcNAc. In short, it runs like this: as §1
The target in test [12] is GlcNAc(b1-4)[GlcNAc(b1-6)]GalNAc. In short, it runs like this: as §1
For test [13], the target named is Man(a1-2)Man(a1-3)[Man(a1-3)[Man(a1-6)]Man(a1-6)]Man(b1-4)GlcNAc(b1-4)GlcNAc. Summed up:
as §1

Test [14] concerns the target Neu5Ac(a2-3)Gal(b1-4)[Fuc(a1-3)]GlcNAc. Summed up: as §1

The sample as a whole holds a higher share of the strongest signals than the screen did.

B1: Alpha-agglutinin (Saccharomyces cerevisiae) (protein)
chain: MFTFLKIILWLFSLALASAININDITFSNLEITPLTANKQPDQGWTATFDFSIADASSIREGDEFTLSMPHVYRIKLLNSSQTATISLADGTEAFKCYVSQQAAYLYENTTFTCTAQNDLSSYNTIDGSITFSLNFSDGGSSYEYELENAKFFKSGPMLVKLGNQMSDVVNFDPAAFTENVFHSGRSTGYGSFESYHLGMYCPNGYFLGGTEKIDYDSSNNNVDLDCSSVQVYSSNDFNDWWFPQSYNDTNADVTCFGSNLWITLDEKLYDGEMLWVNALQSLPANVNTIDHALEFQYTCLDTIANTTYATQFSTTREFIVYQGR
Take B1: the “glycan array binding signal (z-score)” value in [1] is 6.41; in test [2], -0.112; in test [3], 0.558; in [4], -0.216; in test [5] it was -0.248; in test [6] it was 8.68. For the same molecule, the “glycan array binding signal (z-score)” value was 0.014 in test [7]; 3.24 in test [8]; 0.122 in test [9]; -0.162 in test [10]; 0.203 in test [11]; 5.52 in test [12]. The results for the “glycan array binding signal (z-score)” value in [13] and in test [14] were -0.251 and -0.258, respectively.
